# Measurements from the supplement of paper PMC6555819.
# Experiments:
# Test in all cases: PBM binding z-score (relative to random genomic background probes); higher = stronger binding; sequences stand for … in GC…GCGATTGACAGCGTAGAATGAAGG
# [1] = test system: RARb homodimer (NR concentration 270 nM)
# How it was run: (§1)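 Probes were double-stranded and carried 34-nt variable regions with direct-repeat seeds, single-nucleotide variants, half-site ablations and random human genomic background sequences, printed on custom Agilent 4×180K protein-binding microarrays. Arrays were incubated 1 h with ligand-free nuclear receptor dimers in PBS pH 7.4, 2% milk, 0.02% Triton X-100, 1 mM DTT, 0.2 mg/mL BSA and 0.4 mg/ml salmon testes DNA. Antibodies against each partner (one per run) detected binding, and scanned fluorescence was regression-normalized. Binding z-scores use the random background probes as reference.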
# [2] = test system: RARg:RXRa (NR concentration 270 nM, RXRa partner concentration 90 nM)
# How it was run: as §1
# [3] = test system: RARg homodimer (NR concentration 270 nM)
# How it was run: as §1
# [4] = test system: RXRa DBDmut IVT, anti-RXR (DBD mutation: RXRa K156A/R161A, NR concentration 90 nM)
# How it was run: as §1
# [5] = test system: RXRa homodimer (NR concentration 180 nM)
# How it was run: as §1
# [6] = test system: THRa:RXRa (NR concentration 90 nM, RXRa partner concentration 90 nM)
# How it was run: as §1
# [7] = test system: THRa homodimer (NR concentration 90 nM)
# How it was run: as §1
# [8] = test system: VDR:RXRa (NR concentration 270 nM, RXRa partner concentration 90 nM)
# How it was run: as §1
# [9] = test system: VDR homodimer (NR concentration 270 nM)
# How it was run: as §1
Sequence,PBM binding z-score [1],PBM binding z-score [2],PBM binding z-score [3],PBM binding z-score [4],PBM binding z-score [5],PBM binding z-score [6],PBM binding z-score [7],PBM binding z-score [8],PBM binding z-score [9]
ACCGACAGGTGAGTGAAGGTAACTCAGCTGGACG,-0.286,0.0773,0.407,-0.459,0.0984,1.56,-0.918,-0.484,-1
CCTACTGGGCCATCAGGTCATTGTTATCAACGTT,2.4,1.8,1.75,0.592,0.877,3.26,3.28,1.52,1.99
GATACAGGGTCAGCTAGAGGCCAGGGTATGGAAA,3.59,6.74,4.95,0.978,4.38,3.08,0.844,3.14,1.01
TCATATAGGTAAAGGTGTAAGTCGAACGATATGA,-0.352,0.365,0.406,0.642,0.621,-0.275,-0.761,0.297,-0.275
GCGACTGGGACATCAGCAGGTTACCATAACTTAA,0.428,-0.00527,0.0107,-0.5,0.176,0.674,0.0254,-0.302,-0.459
ACTTACGGGTGAACGAGGTTATAGCACGCGTATA,1.2,1.47,0.987,0.294,2.06,2.39,0.511,5.33,1.01
CAGCCTAGGCCAGGGCCAGTATAGGAGGAACGTT,-0.366,-0.536,0.11,-1.57,-0.601,-0.884,-0.601,-1,-0.322
TCAGACAGGTGAATGTAACTCAGGTACGCAGTCG,0.305,0.399,0.476,1.01,0.802,0.274,0.15,0.512,0.463
CAAACTAGGTCACCAAAGGTCAAAGTCGAATGAC,5.94,7.87,8.54,2.57,7.91,5.17,2.46,6.93,3.85
ACTTACGGGTCAACGAGGCTATAGCACGCGTATA,3.07,5.01,4.51,2.15,5.06,3.35,0.239,6.74,1.55
CCTGCTAGGTCAATGGTCAGCAAAAGCAGCTCGC,2.84,3.57,4.83,1.78,2.47,2.16,0.37,0.941,0.312
TCATATAGGTAAAGGTGAAAGTGGAACGATATGA,1.44,1.71,1.52,0.597,2.41,1.36,-0.306,1.05,-0.115
CCAGACAGGTGAAAGGTATCTCAGTCTGGTACGC,0.311,0.551,0.554,0.109,0.972,0.0736,-0.151,0.0976,-0.194
CCGACTGGGGCTTAAGGTTACCATAAGCCAGCCC,0.796,0.272,0.0964,-0.55,0.688,2.53,1.94,-0.156,-0.232
TTACCAAGGTGAAAGGGCGTTGATGCACGCCTTG,1.2,1.59,0.688,-0.264,2.14,1.99,0.369,0.61,0.227
CTCGAAAGGTCGTGCTCAGGTGGGTATACCAAAC,2.65,4.38,3.96,1.68,4.59,2.57,0.504,3.24,1.08
ACTAGTTGGTCAGCTGAGGTCACAGACAATTCGG,4.19,4.16,3.84,1.15,4.37,4.99,5.44,4.25,2.9
AGAACGAGGGCAATGCGTTGATAGCACGGGTGGC,0.934,1.05,1.65,1.2,0.834,0.775,-0.0819,1.16,1.17
CCGACTGGGGCAAGGTGACCATAACGCACAGCCA,1.11,0.469,0.934,-0.745,0.419,0.718,0.18,-0.586,-0.459
GATACAGGGTCAAGGACAGAGTACGCGTATTGAT,3.58,5.67,5.78,2.36,6.51,3.85,2.14,4.78,2.72
CGAACTACGTCAAGGACAGTGAATCTCCGCACGC,0.242,-0.205,0.151,0.114,0.0152,1.67,1.13,-0.475,0.0374
CGTCAAAGTTCAACTAAGGCAACGTAAAGCACGC,4.17,5.79,6.64,4.64,5.05,4.74,0.241,4.19,3.68
TCTCGCAGGCCAGAGGGTCACTCAAGAGGTACGG,2.75,2.79,2.32,0.313,2.76,1.73,0.0741,1.79,0.536
CAAATTAGGTCACGAAAGGTCAAAGTCGAATGAC,6.08,8.12,8.73,2.57,8.6,5.25,3.01,7.06,3.61
CCTATTGGTTGACCATAAGGGCAACCGAAGCTCG,1.47,0.997,0.631,-0.724,0.512,1.62,0.504,-0.0561,-0.166
TCTAGTAGATCAAAGGTTAAGAAAGCCGAAGCCT,1.26,1.37,0.721,0.713,3.04,1.19,-0.728,1.37,-0.063

Sequence,PBM binding z-score [1],PBM binding z-score [2],PBM binding z-score [3],PBM binding z-score [4],PBM binding z-score [5],PBM binding z-score [6],PBM binding z-score [7],PBM binding z-score [8],PBM binding z-score [9]
TGAATGAGGTTATAGATCAGGGAACGTGGCGTCG,0.339,1.36,1.02,0.491,2,2.05,0.416,1.06,0.618
ACTATTAGTTGAGACGATGGCAACCGATAGGTTG,-0.57,0.459,0.26,0.0509,0.0596,-0.111,-0.705,-0.293,0.236
ACTAGCAGGCCAAGTTAGGGTCACTCAAACAAAG,3.53,4.02,2.89,-0.159,3.35,4.14,2.34,3.15,1.18
AGTCAAAGTTCACTAGGTACCGTAAGATTCAGCT,3.6,4.92,5.92,4.36,3.75,1.65,-0.132,4.35,3.97
GGTTGTAGATCAAGGTTAAGAAAGACTAAGCTAA,0.97,0.695,0.809,0.0764,0.901,1.53,0.54,0.833,0.584
TCTGGCAGGCCAGAGGGTCACTCAAGAGGTACGG,2.63,2.81,1.94,-0.443,2.6,1.62,-0.676,1.5,0.353
AATCAAAGTTCATCTAGGTAACGTAAGATATGCT,3.95,5.18,5.7,4.69,4.44,3.23,0.0393,5.13,4.45
ACTATTAGTTGACTTAGGGTAACCGATACGACGC,0.611,0.744,0.754,0.853,0.525,2.77,1.43,0.225,0.184
TCTTGTAGATCAGCAGGTTATGAAAGCTGGCCAA,-0.0555,-0.168,-0.428,0.64,0.311,0.276,-0.466,0.359,-0.405
TCGAGTAGGTTAGTCGGGGCAGTCAGCCAACATA,0.699,-0.199,0.0307,0.125,-0.226,0.854,-0.302,0.666,-0.321
TCATATAGGTAAAACGTGAAAGTCGGTGTGGTAA,-0.166,0.237,-0.0627,1.62,0.564,0.025,-0.0697,0.783,0.126
TTACCAAGGTGAGGTGAGGTCGTTGATCCAACTC,2.09,1.42,1.41,0.267,1.86,4.41,2.84,4.3,2.28
TCATTTAGGTAAAGGTGAAAGTCGAACGATATGA,1.52,1.74,1.44,0.874,2.07,2.01,0.0517,1.23,0.0443
CCTTGCAGGCCAATCTGGGTCACTCAAGGCTTGA,2.28,1.15,1.42,0.233,0.742,3.61,0.612,0.663,-0.0782
TCTAGTTGTTCACGGAGGTCACACACGACGGGTA,4.05,3.97,3.7,1.18,4.36,3.39,2.47,4.1,3.06
CCTTACGGGTCACTCCAGGATATAGCATCGGAGT,2.33,4.02,3.98,1.43,4.06,4.39,0.217,2.88,1.23
CGTCCAAGGTCATAGGAGGACAGTGAAGACAGAT,4.12,5.65,6.13,3.71,5.55,4.99,2.83,5.21,3.3
ACTAGCAGGCAAAGTTTGGGTCACTCAAACAAAG,1.61,0.87,0.559,-0.386,0.711,2.14,0.949,0.478,0.233
CCGACTGGCGCAGAAAGGTTACCATACCATCCGG,1.78,0.821,0.575,-0.469,1.66,1.05,-0.286,0.29,-0.331
ATCGAAAGGTCGAAGCTGAGTATACCCACCCGAA,2.18,3.83,3.5,1.42,4.13,1.73,0.00439,2.47,0.746
AATACAGGGTCACTAGGCCAGCGTAGGTACGAAT,3.58,5.12,4.78,2.81,5.29,3.48,1.43,4.16,2.28
AATACAGGGTCACTATGCCAGAGTAGGTACGAAT,2.83,4.76,4.14,2.94,5.15,3.31,1.27,3.91,2.48
CCTATTAGCTGACCATAAGGGCAACCGAAGCTCG,1.61,0.474,0.729,0.637,0.376,1.38,1.18,0.159,0.435
CCTCGTAGGACAACAGGAGGTCAGAGCTGCCAGA,3.16,3.05,3,0.577,2,2.51,0.709,1.64,0.704
TCATATAGGTAAATGCTAGGTGAAAGCCCGATCT,0.272,0.503,0.325,1.5,0.914,1.29,0.116,0.543,-0.161
TCATATAGGTAATACAGGTGAACGTCGGCATCTA,0.903,0.819,0.771,1.86,1.55,1.18,0.563,1.18,0.482
